MITF inh = inhibitors of MITF, primary screen, MITF inhibitor project, cell-based, luminescence. TRPM1 promoter luciferase, 24 h. inhibition, % (test concentration not listed). 37,000 compounds, 0.28% hits; in the data active means inhibition above about 85%; inconclusive means no clear call, values can overlap the other calls; inactive means below about 68%;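 further: human melanocyte line stably carrying TRPM1 promoter luciferase reporter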
PD-1 reversal = activators reversing PD-1 mediated T-cell inhibition, primary screen, luminescence, primary human CD4 T cells, PD-L1 beads | activation, % (no concentration beside the values) | AID 2316, 2010 | 29,000 tested, under 10 active | CellTiter-Glo 96 h; call rule not given here
Hedgehog inh = Hedgehog pathway signaling inhibitors, primary screen, luminescence, Shh-LIGHT2 cells, Gli-luciferase. Shh-LIGHT2 Gli-luciferase reporter, 30 h. 22,000 compounds, 2.1% hits. inhibition, % (no concentration beside the values). AID 2313, 2010;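 active means mean inhibition across valid replicates above about 65%, limit read from the data; inconclusive means mean under the limit, yet half or more replicates past it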;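 further: pathway switched on by Shh-conditioned medium diluted 1 in 25 in low serum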
NOMO-1 viab = NOMO-1 AML cell viability reduction, primary screen, STK33 inhibitor project, CellTiter-Glo luminescence. NOMO-1 AML viability, 72 h. inhibition, % (no concentration beside the values). 37,000 compounds, 7.5% hits; in the data active means inhibition above about 80%; inconclusive means no clear call, values can overlap the other calls
A number is an active result; i = inactive; ? = inconclusive; nt = not tested or not shown; ! = not active in a repeat. Rows were chosen to be rich in hits. Some 8.1% of all compounds tested hit in one or more screens of this group.

SMILES	MITF inh	PD-1 reversal	Hedgehog inh	NOMO-1 viab
CCN(CC)C(=O)N[C@@H]1C[C@@H]2c3cccc4[nH]cc(c34)C[C@H]2N(C)C1	i	nt	i	i
COc1cc2c(cc1O)C[C@H]1c3c(cc(O)c(OC)c3-2)CCN1C	i	nt	i	i
C=CC(C)(C)[C@]12C=C(OC)C(=O)N3/C(=C/c4cnc[nH]4)C(=O)N[C@@]31N(OC)c1ccccc12	i	i	i	101
CC1(C)C2CC(=O)[C@]3(C)C(CC[C@@]4(C)[C@H](c5ccoc5)OC(=O)C5OC543)[C@@]2(C)[C@@H](O)C[C@H]1O (some centres undefined)	i	nt	i	i
CC(=O)O[C@@H](c1nc2ccccc2c(=O)n1[C@@H]1C[C@@]2(OC1=O)c1ccccc1N1C(=O)[C@H](C)N(O)[C@@H]12)C(C)C	i	i	i	84
C=CCC1(NCCc2ccccc2)CCCCC1	i	i	nt	i
CC(C)(O)[C@H]1O[C@H]2CC[C@@]3(C)[C@@](O)(CC[C@H]4Cc5c([nH]c6ccccc56)[C@@]43C)C2=CC1=O	i	nt	i	?
COc1cc2c(cc1O)C1Cc3ccc(OC)c(O)c3CN1CC2 (centres undefined)	i	i	i	117
N[C@@H](Cc1ccc(N(CCCl)CCCl)cc1)C(=O)O	i	nt	i	111
CC[C@@H]1/C=C\C=C\C[C@H](C)C(O)[C@](C)(O)C(=O)[C@H](C)C(O)[C@H](C)C(=O)[C@H](C)[C@@H](O)[C@H](C)/C=C/C(=O)O[C@H]2[C@@H](C)[C@@H](CC1)O[C@@]1(CC[C@@H](C)[C@@H](C[C@H](C)O)O1)[C@@H]2C (some centres undefined)	i	i	108	124
Fc1ccc(C(OCCN2CCN(C/C=C/c3ccccc3)CC2)c2ccc(F)cc2)cc1	100	nt	84	120
NC(N)=NC(N)=Nc1ccc(Cl)cc1	i	i	i	i
COc1cc2c(cc1O)[C@@H]1Cc3ccc(OC)c(O)c3CN1CC2	i	nt	i	108
C/C1=C/C(=O)O[C@@H]2C[C@@H](CC[C@H](C)/C=C\CC1)O[C@@](O)([C@@H]1CSC(=O)N1)C2	i	nt	102	114
CCC(C)[C@H]1O[C@]2(C=C[C@@H]1C)C[C@@H]1C[C@@H](C/C=C(\C)[C@@H](OC3C[C@H](OC)C(O[C@H]4C[C@H](OC)[C@@H](O)[C@H](C)O4)[C@H](C)O3)[C@@H](C)/C=C/C=C3\CO[C@@H]4[C@H](O)C(C)=C[C@@H](C(=O)O1)[C@]34O)O2 (some centres undefined)	100	nt	i	104
Fc1ccc(C(OCCN2CCN(CCCc3ccccc3)CC2)c2ccc(F)cc2)cc1	i	nt	67!	103
O=C(O)CCCc1ccc(N(CCCl)CCCl)cc1	i	nt	i	110
Cc1cc(O)cc2oc(=O)c3c(O)cc(O)cc3c12	i	i	i	i
OC(Cc1ccncc1)C(Cl)(Cl)Cl (centres undefined)	i	i	i	i
Clc1ccc(C2CC3CCC2N3)cn1 (centres undefined)	i	i	i	i
c1ccc(CCCN2CCN(CCOC(c3ccccc3)c3ccccc3)CC2)cc1	i	nt	86	104
COc1ccc(C(=O)OC2C[C@H]3CC[C@H](C2)N3C)cc1OC (some centres undefined)	i	i	i	i
C[C@H](N)C(=O)N[C@@H](C)C(=O)N[C@@H](Cc1ccccc1)C(=O)CCl	i	nt	i	114
C[C@H]1O[C@@H](O[C@H]2[C@@H](O)C[C@H](O[C@H]3[C@@H](O)C[C@H](O[C@H]4CC[C@@]5(C)[C@H](CC[C@@H]6[C@@H]5CC[C@]5(C)[C@@H](C7=CC(=O)OC7)CC[C@]65O)C4)O[C@@H]3C)O[C@@H]2C)C[C@H](O)[C@@H]1O	i	i	i	124
CCOP(=S)(OCC)SCSP(=S)(OCC)OCC	i	nt	i	i
O=C1CC=C2C3CC4N(CCC45c4ccccc4N1C25)C/C3=C/CO (centres undefined)	i	i	i	i
CC(C)(C)C(=O)C(Oc1ccc(Cl)cc1)n1cncn1 (centres undefined)	i	nt	i	i
CC1(C)C(C(=O)Nc2ccccc2C(F)(F)F)C1(C)C	i	i	i	i

Compound activity deposited in PubChem BioAssay by Broad Institute.
